This is an account of results in ChEMBL document CHEMBL1157539, “Thousands of chemical starting points for antimalarial lead identification” (Nature, 2010).

As usually defined, the Inhibition is the relative decrease from the control value, in per cent.

The first test concerns Plasmodium falciparum. Kind of test: GSK_TCMDC: Inhibition of Plasmodium falciparum 3D7 in whole red blood cells, using parasite LDH activity as an index of growth. Test compounds present at 2uM. It counts as functional.
Molecule `Cl.N#Cc1ccc2c(c1)CCN(CCC1CCC(Nc3ncnc4ccccc34)CC1)C2` (stereo unspecified) registered an Inhibition of 100%. In turn, `COc1ccc(CNC2Cc3ccccc3C2)cc1-c1ccc(S(=O)(=O)NCCN2CCCC2)c(F)c1.O=C(O)C(F)(F)F` came in with an Inhibition of 100%. With `COc1ccc(C=NN=c2cc(C)[nH]c3ccc(C)cc23)c2ccccc12.Cl`, the Inhibition was 94%. As for `Cc1cccc2nc(-c3ccc(-c4ccc(NC(=O)Nc5cccc(C#N)c5)cc4)cc3)[nH]c12`, the Inhibition is 100%. The same measure, in the same setting: next, `COc1ccc2nccc([C@@H](O)CN3CCC(NC(=O)c4cc5c(Cl)cc(Cl)cc5[nH]4)CC3)c2c1`: 100%.

A further test relates to Plasmodium falciparum. The experiment in a line: GSK_TCMDC: Inhibition of Plasmodium falciparum Dd2 in whole red blood cells, using parasite LDH activity as an index of growth. Test compounds present at 2uM. It counts as functional.
`CCCc1cc(NC2CCN(C)CC2)nc(Nc2ccc(F)cc2)n1` displayed an Inhibition of 16%.

Consider `CNc1ccc(CNCc2ccc(-c3ccc(-c4nc5cccc(C)c5[nH]4)cc3)cc2)cc1.O=C(O)C(F)(F)F`, for which the Inhibition is 92%. For the molecule `CC(C#N)Cc1ccc(-c2cnc(N)c3cc(-c4ccnc(N)n4)ccc23)cc1` (stereo unspecified), the Inhibition worked out at 62%. In the case of `CCC[C@@H]([C@@H](CC1CCCCC1)C(=O)N[C@H](C(=O)Nc1nccs1)[C@@H](C)OCc1ccccc1)N(O)C=O`, the Inhibition is 99%. In turn, `CCN(CC)CCN(Cc1ccc(-c2ccc(C(F)(F)F)cc2)cc1)C(=O)Cn1cc(CCCc2cccc(F)c2F)c(=O)c2ccccc21.O=C(O)C(O)C(O)C(=O)O` gave an Inhibition of 20%. `Cc1cccc2c3c([nH]c12)C1(CCN(CCc2ccccc2)CC1)NC(C(=O)NCc1ccccc1)C3` (stereo unspecified) had an Inhibition of 52%. On the same count and under the same terms, next, `COc1ccccc1-c1cccc(CNC2CCN(CC3Cn4c(=O)ccc5ccc(F)c3c54)CC2)c1.O=C(O)C(F)(F)F` (stereo unspecified): 0%.

`CN1CCN(c2ccnc3ccc(NC(=O)Nc4ccc5c(c4)CCCC5=O)cc23)CC1` returned an Inhibition of 90%. On the same count and under the same terms, next, `CC(C)NCc1ccc(-c2cccc(NC(=O)c3ccc(Cl)cc3)c2)cc1.O=C(O)C(F)(F)F`: 82%.

As for `COc1cccc(CNC[C@@H](O)[C@H](Cc2ccccc2)NC(=O)c2cc(N3CCCC3=O)c3[nH]cc(C(C)C)c3c2)c1`, the Inhibition is reported as 98%. On the same count and under the same terms, to `CC1CCCC(NC(=O)CCOc2ccccc2)C1` (stereo unspecified) belongs 32%; to `COCCN(CCOC)c1ncc(-c2ccsc2)c(-c2nc(C)c(C)s2)n1`, 63%; to `NCc1ccc(-c2cccc(CNC3CCN(Cc4ccccc4)CC3)c2)cc1.O=C(O)C(F)(F)F`, 50%.

In turn, `Cn1cnc(CCNC(=O)c2cccc(-c3csc(-c4nc5ccccc5[nH]4)c3)c2)c1` yielded an Inhibition of 26%. Still for that read-out and setting: to `CN(c1ccccc1)S(=O)(=O)c1cccc(NC(=O)c2ccc(-n3ccnc3)c([N+](=O)[O-])c2)c1` belongs 0%; to `CC(C)N(C(=O)CSc1nc2cc(Cl)ccc2c(=O)n1Cc1ccccc1)C(C)C`, 97%; to `Oc1cccc(-c2nc3cc(C4=NC5CCCCC5N4)ccc3[nH]2)c1` (stereo unspecified), 99%.

`COc1ccc(NC(=O)[C@H](CC(C)C)Nc2cc(C)nc(NCC3CCCCC3)n2)cc1.O=C(O)C(F)(F)F` came in with an Inhibition of 92%. On the same count and under the same terms, to `COc1ccc(CCNCc2cc3c(C(C)(C)C)nn(-c4ccc(Cl)cc4)c3[nH]c2=O)cc1OC` belongs 99%; to `O=C(Nc1cccc(-c2nc3ccccc3[nH]2)c1)c1ccc(-c2cccc([N+](=O)[O-])c2)o1`, 28%; to `O=C(NC1CCN(Cc2ccccc2)CC1)c1cc(-c2cccnc2)nc2ccc(Cl)cc12`, 26%.

With `CC[C@H]1CN2CCc3c([nH]c4ccccc34)[C@@H]2C[C@@H]1CC1c2cc(OC)c(OC)cc2CCN1C.Cl` (stereo partly specified), the Inhibition was 45%.

For `COc1cc2ccccc2c(CON2C(=N)N=C(N)NC2(C)C)c1OC.Cl`, the Inhibition worked out at 10%. `O=S(=O)(c1cccc(Cl)c1F)N(CCC(O)(C(F)(F)F)C(F)(F)F)Cc1cccc(O)c1` registered an Inhibition of 86%. The same measure, in the same setting: next, `CC(C)CCNC(=O)C1Cc2c([nH]c3cc(Br)ccc23)C2(CCN(CCc3ccccc3)CC2)N1` (stereo unspecified): 48%; `COc1ccc(C)c(Nc2ccnc(Nc3ccc(-c4cnc[nH]4)cc3)n2)c1.Cl`: 6%; `CN1CCC(C(=O)Nc2cccc(-c3ccc(-c4nc5ccccc5[nH]4)cc3)c2)CC1`: 15%. `CCN(CC)CCNc1ccnc2[nH]c3ccc(C)cc3c12` returned an Inhibition of 81%.

Regarding `Cl.O=C(N[C@@H](Cc1ccccc1)[C@H](O)CNC1CCCc2ccccc21)c1cc(C2CCCC2)cc(N2CCCC2=O)c1` (stereo partly specified), the Inhibition is reported as 99%. `CCc1ccc2nc(-c3ccc(F)cc3)nc(SCC(=O)Nc3sc(C)c(C)c3C#N)c2c1` had an Inhibition of 5%. The same measure, in the same setting: next, `Cc1cccc2nc(-c3ccc(-c4ccc(CN5CCC(CO)CC5)cc4)s3)[nH]c12.O=C(O)C(F)(F)F`: 82%.
